# Screening results (PubChem)
# Sampled rows, rich in hits. Any-hit rate of the full collection: about 19%.
# IL1B secr inh: blocks inflammasome-driven IL-1 beta release. THP-1 LPS/ATP IL-1B secretion, AlphaLISA, 16 h; active compounds read low. activity change, % at 57.5 µM. hit rate 4.7% among 360,000. AID 743279; in the data active = activity change below about -50%; inconclusive = mostly about -30% to -49%
#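 THP-1 cells pretreated 1 hr with compounds (up to 57.5 uM final), then stimulated with LPS (250 ng/mL final) plus ATP (1.25 mM final); secreted IL-1B measured by AlphaLISA after 16 hr, decreased signal indicating inhibition.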
# ELG1 repair inh: blocks ELG1-dependent DNA repair in HEK293T cells | HEK293T ELG1-luciferase reporter, luminescence, 16 h; DNA damage induced by 5-fluorouridine | Potency, µM (doses to about 46.1 µM), without a hit: top-dose activity change, negative = inhibition, most hits filed as inhibitors | hit rate 2.3% among 330,000 | AID 504467; also: potency is read from the fitted curve at half-maximal effect; nearly all actives have a fitted effect of over 55% in size
#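 5-Fluorouridine DNA damage + compound/DMSO, 2,000 cells/well, 16 h, 37 °C/5% CO2. ONE-Glo, 30 min RT, luminescence. Readout = decrease in reporter signal.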
# TDP1 cell noCPT: qHTS for Inhibitors of human tyrosyl-DNA phosphodiesterase 1 (TDP1): qHTS in cells in absence of CPT. DT40 Tdp1-/- hTDP1 cells, no CPT, ATP luminescence, 48 h. Potency, µM (series often up to 46.2 µM), for the others: top-dose activity change, negative = growth inhibition, actives largely listed as inhibitors. hit rate 15% among 420,000; also: potency is read from the fitted curve at half-maximal effect; nearly all actives have a fitted effect of over 55% in size
#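 Cells were dispensed at 400 per well, compounds added by pin tool, plates incubated ≥48 hr at 37 °C, then CellTiter-Glo added for 30 min at room temperature before luminescence reading. Line: DT40 Tdp1-/- complemented with hTDP1; camptothecin omitted.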
# TDP1 block: blocks human tyrosyl-DNA phosphodiesterase 1; AID 485290; Potency, µM (doses to about 130 µM), inactives show top-dose activity change, negative = inhibition, usual class: inhibitors; recombinant TDP1, AlphaScreen DNA substrate cleavage; hit rate 0.28% among 350,000; Q9NUW8; also: potency is read from the fitted curve at half-maximal effect; nearly all actives have a fitted effect of over 40% in size
# Target sequence (Q9NUW8 whole entry, looked up): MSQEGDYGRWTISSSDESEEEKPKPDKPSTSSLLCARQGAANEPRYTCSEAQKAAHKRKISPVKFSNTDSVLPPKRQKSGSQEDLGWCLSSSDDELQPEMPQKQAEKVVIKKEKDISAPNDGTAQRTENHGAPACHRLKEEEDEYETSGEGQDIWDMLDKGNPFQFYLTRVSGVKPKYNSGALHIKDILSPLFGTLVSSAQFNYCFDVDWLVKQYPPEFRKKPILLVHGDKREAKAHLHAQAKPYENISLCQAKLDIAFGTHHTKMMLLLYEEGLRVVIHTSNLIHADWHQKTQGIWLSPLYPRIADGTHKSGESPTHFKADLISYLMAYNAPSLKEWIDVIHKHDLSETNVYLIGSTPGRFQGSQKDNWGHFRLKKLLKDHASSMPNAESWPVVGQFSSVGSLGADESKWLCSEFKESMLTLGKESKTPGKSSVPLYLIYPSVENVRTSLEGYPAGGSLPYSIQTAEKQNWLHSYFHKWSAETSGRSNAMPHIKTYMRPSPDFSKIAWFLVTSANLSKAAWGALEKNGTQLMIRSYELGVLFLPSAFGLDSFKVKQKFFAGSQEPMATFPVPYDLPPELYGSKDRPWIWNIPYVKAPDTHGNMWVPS
#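 AlphaScreen read-out: signal falls as enzyme removes the 3' tyrosine-FITC from a 5'-biotinylated DNA oligo (15 nM, 5 min, RT). Enzyme was E. coli-made recombinant Tdp1 at 1 nM, exposed to compound for 15 min beforehand; beads 10 ug/ml, 10 min.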
# Giardia kill: Giardia lamblia killing; Giardia lamblia trophozoite viability; activity change, % at 7.66 µM, hits read low; hit rate 0.15% among 340,000; AID 540267; in the data active = activity change below about -80%; inconclusive = between about -30% and that limit;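 also: parasites exposed to compound for two days anaerobically before the ATP read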
#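 Anaerobic 48 hrs incubation at 37 deg C of 100 trophozoites/well with test compounds; ATPLite 1-Step luminescence, 15-30 min RT, reports cellular ATP as viability.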
# DT40 TDP1 CPT: DT40-hTDP1 cell growth loss with CPT. Potency, µM (doses to about 46.2 µM), for inactives: at the top dose activity change, negative = growth inhibition, most hits filed as inhibitors. chicken DT40 Tdp1-/-;hTDP1 cells + 20 nM CPT, ATP luminescence, 48 h. hit rate 12% among 420,000. AID 686979; also: potency is read from the fitted curve at half-maximal effect; nearly all actives have a fitted effect of over 55% in size
#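 Chicken DT40 Tdp1-/- cells stably complemented with human TDP1 were seeded at 400 cells/well in medium containing 20 nM camptothecin, exposed to pin-transferred compounds, and grown at 37 °C for at least 48 hr. Viability was read as ATP luminescence.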
# * hit, by the source's call; ? = inconclusive; · = not tested or not shown; ! = not active in a repeat; [ ] = dose if it differs, or a comment. Unless noted, calls follow the shape of the dose curve; as a rule, active = well fitted curve in the direction sought with a large enough effect; inconclusive = small, poorly fitted or top-dose-only effect, or another doubt; inactive = no such curve, though single readings can be large; an effect the other way counts as inactive or inconclusive. % is scaled to controls: 0 for no effect and ±100 for the full control effect.
SMILES,IL1B secr inh,ELG1 repair inh,TDP1 cell noCPT,TDP1 block,Giardia kill,DT40 TDP1 CPT
CCC1(CC)Cc2ccccc2C(N)=C1C#N,23,0%,21µM*,2%,2,21µM*
COc1ccc(/C=C/C(=O)Nc2ccccc2C(=O)O)cc1OC,·,?,?,5%,10,-26%
COCCNC(=O)C1CCC(CNS(=O)(=O)c2ccc3c(c2)CC(C)N3C(C)=O)CC1 (stereo not drawn),·,·,-11%,0%,·,-9%
c1cn(-c2ncnc3ccc(-c4ccoc4)cc23)cn1,·,·,23µM*,·,·,18µM*
COc1ccc(C(C)n2c(C)c3c(C)nnc(C)c3c2C)cc1 (stereo not drawn),-5,-17%,23µM*,6%,17,15µM*
Nc1nc(=S)c2[nH]cnc2[nH]1,0,4%,1.8µM*,-13%[56.1 µM],-5,2.6µM*
COc1cccc(C(=O)N2CCC(n3nccc3NC(=O)C(OC)c3ccccc3)CC2)c1 (stereo not drawn),0,0%,-4%,4%,-16,-2%
CC(C)Cc1ccc([C@@H](C)C(=O)NS(C)(=O)=O)cc1,·,·,?,8%,·,-3%
COc1ccccc1-c1sc2cc3c(cc2c1C#CC1(O)CCCCC1)OCO3,-29,?,?,-4%,-13,?
O=C(Nc1ccccc1)c1ccc(-c2ccc([N+](=O)[O-])cc2)o1,-64*,?,?,-17%[0.0935 µM],5,-24%
Cc1cccc(-n2nc(CC#N)c(C#N)c2N)c1,?,20%,-29%,6%,10,-5%
CCCOc1cc(C)c(S(=O)(=O)NCCOC)cc1C,8,-10%,?,8%,4,26µM*
CCc1ccc(CN(C(=O)c2cc(=O)c3ccc(C)cc3o2)C2CCS(=O)(=O)C2)cc1 (stereo not drawn),·,·,?,-6%,·,16µM*
O=[N+]([O-])c1cccc(C=NNc2ccc3ccccc3n2)c1O,84,·,5.8µM*,·,19,5.2µM*
CC1(C)Cc2c(c(N3CCOCC3)nc3snc(N)c23)CO1,-108*,8%,2.5µM*,3%,-9,2.8µM*
COC(=O)C1=C(COc2ccc(C=O)cc2OC)NC(=O)NC1c1cc(C)ccc1C (stereo not drawn),20,-21%,15µM*,0%,7,?
Cc1nc2ccc(NC(=S)NC3CCCCC3)cc2nc1C,-14,?,-5%,5%,-7,-18%
O=C(C1CCCN(S(=O)(=O)c2ccc(Br)s2)C1)N1CCN(c2ccccc2F)CC1 (stereo not drawn),·,·,23µM*,2%,·,?
Cc1cc(NS(=O)(=O)c2cc(Cl)sc2Cl)no1,31,1%,-18%,·,8,7%
O=C(c1cccc(F)c1)N1CCC(N2CCOCC2)CC1,14,?,-10%,-12%,2,5.8µM*
NS(=O)(=O)c1ccc(Cl)c(C(=O)Nc2ccccc2[N+](=O)[O-])c1,-56*,-5%,-5%,3%,-2,3%
C[C@H](O)CN(C)C,·,·,-19%,-1%,·,3%
Cc1ccc(-c2c(C(=O)NCc3ccc(F)cc3)oc(=O)c3ccccc23)cc1,?,?,21µM*!,0%,-7,?
CC(=O)CCSc1nnc(-c2cccc(S(=O)(=O)N3CCOCC3)c2)o1,-4,-5%,-17%,·,-4,-24%
CC(OC(=O)CCN=C1NS(=O)(=O)c2ccccc21)C(=O)NCc1ccccc1 (stereo not drawn),7,6%,?,-1%[0.505 µM],-10,-4%
SMILES,IL1B secr inh,ELG1 repair inh,TDP1 cell noCPT,TDP1 block,Giardia kill,DT40 TDP1 CPT
Cc1cc(Cl)ccc1NC(=O)CN1CCCC1,-4,8%,-1%,·,7,13%
Cn1c(=O)c(=O)n(C)c2cc(S(=O)(=O)N3CCN(c4ccccc4)CC3)ccc21,·,·,-26%,-7%,·,?
CCn1c(C)cc(C(=O)CN2C(=O)c3ccccc3S2(=O)=O)c1C,-8,?,-9%,2%[56.1 µM],-2,3%
CCN(CC)S(=O)(=O)c1ccc(C(=O)OCn2c(SC)nnc(C)c2=O)cc1,7,-8%,-15%,5%,7,?
Cc1cc(C(c2nnnn2Cc2ccccc2)N2CCOCC2)c(C)n1-c1ccc2c(c1)OCO2 (stereo not drawn),-97*,-17%,16µM*,7%,-21,?
CC1CCCC(C)N1/N=C/c1ccc(O)c(O)c1 (stereo not drawn),52,12%,23µM*,·,6,-17%
CCOC(=O)C1=CCC(c2ccccc2)N(S(=O)(=O)c2ccccc2[N+](=O)[O-])C1 (stereo not drawn),-24,·,?,·,·,?
Cc1cccc(-n2ccnc2SCC(=O)N2CCCc3ccccc32)c1C,-21,-15%,21µM*,2%,8,18µM*
O=C(/C=C1\NC2(CCCC2)Cc2ccccc21)C(=O)N/N=C/c1ccc(O)c(O)c1,?,23µM*,4.6µM*,-3%,2,5.8µM*
CCOc1ccc(NC(=S)N2CCN(CCN3C(=O)c4cccc5cccc(c45)C3=O)CC2)cc1,11,-16%,26µM*,8%,10,?
CC(=O)c1ccc(N2CCN(C(=O)C3CCCN(S(=O)(=O)c4ccc(Br)s4)C3)CC2)cc1 (stereo not drawn),·,·,9.2µM*,-2%[12.3 µM],·,15µM*
C=CCN(CC=C)S(=O)(=O)c1ncn[nH]1,12,6%,-2%,40µM*,2,-9%
CCOc1ccc(N=Nc2ccc(O)c3ncccc23)cc1,82,?,?,·,-12,?
O=C(Nc1nc2c(s1)CCCC2)c1cccs1,-8,?,21µM*,5%,?,?
CCOc1ccccc1NC(=O)c1sc2nc(-c3ccc(OC)cc3)ccc2c1N,·,·,13µM*,·,·,21µM*
CCOCCCN(C)C1CCN(C(=O)c2oc3ccccc3c2NC(=O)Cc2ccc(F)cc2)CC1,-15,0%,-1%,3%,-5,-21%
